Out of some 310,000 compounds screened, about 14,000 (4.5%) showed an effect of 50% or more. Effects have a minus sign here. The sample as a whole holds a higher share of strong results than the screen did.
The compounds below were run against human ether-à-go-go-related gene (hERG) potassium channel (human, UniProt Q12809) (assay: primary screen, population patch clamp on CHO cells stably expressing hERG; higher = less effect of the substance).
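Note: peak tail current of the secondary pulse compared with the same well before compound.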

Chain of human ether-à-go-go-related gene (hERG) potassium channel (Q12809 whole entry, looked up): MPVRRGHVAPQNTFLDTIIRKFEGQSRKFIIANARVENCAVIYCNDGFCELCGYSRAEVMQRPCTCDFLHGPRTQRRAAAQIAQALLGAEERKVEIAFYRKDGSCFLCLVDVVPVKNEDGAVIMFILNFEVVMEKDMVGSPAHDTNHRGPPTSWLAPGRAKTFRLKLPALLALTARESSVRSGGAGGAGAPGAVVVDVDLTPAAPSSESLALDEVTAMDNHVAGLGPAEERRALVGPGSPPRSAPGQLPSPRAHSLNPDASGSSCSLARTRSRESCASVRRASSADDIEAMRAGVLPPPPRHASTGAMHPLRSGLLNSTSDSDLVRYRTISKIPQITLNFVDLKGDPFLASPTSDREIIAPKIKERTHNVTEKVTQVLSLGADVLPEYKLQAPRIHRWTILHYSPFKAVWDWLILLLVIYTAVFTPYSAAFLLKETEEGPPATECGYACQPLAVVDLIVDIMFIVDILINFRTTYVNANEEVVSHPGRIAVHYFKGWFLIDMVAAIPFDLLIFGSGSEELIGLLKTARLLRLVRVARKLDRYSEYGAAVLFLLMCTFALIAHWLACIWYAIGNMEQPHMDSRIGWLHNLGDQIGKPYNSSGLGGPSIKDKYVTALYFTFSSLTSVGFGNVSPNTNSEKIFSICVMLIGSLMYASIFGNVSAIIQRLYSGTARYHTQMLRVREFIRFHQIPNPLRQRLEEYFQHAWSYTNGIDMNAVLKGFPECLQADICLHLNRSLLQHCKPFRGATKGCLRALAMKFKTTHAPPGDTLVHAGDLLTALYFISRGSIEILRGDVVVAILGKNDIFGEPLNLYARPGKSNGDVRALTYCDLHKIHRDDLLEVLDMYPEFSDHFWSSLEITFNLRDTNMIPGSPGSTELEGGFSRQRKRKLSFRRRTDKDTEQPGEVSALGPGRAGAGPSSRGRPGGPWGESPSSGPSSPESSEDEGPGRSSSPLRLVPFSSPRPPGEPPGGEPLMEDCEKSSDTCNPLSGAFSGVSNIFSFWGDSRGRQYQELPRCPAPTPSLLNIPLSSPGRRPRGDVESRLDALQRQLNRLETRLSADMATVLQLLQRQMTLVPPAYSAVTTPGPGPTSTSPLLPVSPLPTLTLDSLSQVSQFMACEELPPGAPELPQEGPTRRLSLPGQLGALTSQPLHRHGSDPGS

Row | SMILES | hERG current change (%, negative = inhibition) at 10uM
1 | Cc1ccc(C(=O)CCC(=O)N2CCN(C(=O)c3ccco3)CC2)cc1 | -56.2%
2 | Cc1ccc(-c2csc3ncnc(N4CCN(C(=O)c5ccco5)CC4)c23)cc1 | -89.9%
3 | Cc1ccc2c(c1)N(CC(=O)N1CCCC1)C(=O)C(C)O2 (centres unmarked) | 19.4%
4 | Cc1cc(C(F)F)n2ncc(C(=O)NCCc3ccc(Cl)cc3)c2n1 | -45%
5 | O=C(O)c1cc(=O)n(Cc2ccccc2)c(=O)[nH]1 | 15%
6 | OCCN(Cc1ccccc1)Cc1ccc(Cl)cc1 | -73%
7 | CCOc1cc2c(cc1OCC)-n1cccc1C(c1ccc(OC)cc1)NC2.Cl (centres unmarked) | -48.1%
8 | CCCCCOC(=O)C1=C(C)Nc2nnnn2C1c1ccc(OC)c(OC)c1OC (centres unmarked) | -41.4%
9 | COc1ccc(CN2C(=O)c3oc4ccccc4c(=O)c3C2c2ccc(O)c(OC)c2)cc1 (centres unmarked) | 4.88%
10 | Cc1cccc(-c2onc3ccc(C(=O)/C=C/N(C)C)cc23)c1 | -42%
11 | O=C(/C=C/c1cccc([N+](=O)[O-])c1)c1ccc2c(c1)OCCO2 | 3.36%
12 | CCCOC(=O)c1ccccc1C(=O)OCCC | -3.24%
13 | O=[N+]([O-])c1ccc(CN2CCN(c3ncccn3)CC2)cc1 | -32.2%
14 | Cc1nc2c3ccccc3nc(NNC(=O)CCC(=O)N3CCN(c4ccccc4)CC3)n2n1 | -28.5%
15 | Cc1ccc2c(ccc[n+]2CC(=O)c2ccccc2)c1.[Br-] | -13.1%
16 | O=C(C[n+]1ccccc1)c1ccc(Cl)cc1.[I-] | 10%
17 | Cc1ccc(CC(=O)N2CCN(C)CC2)cc1 | 18.1%
18 | O=C(NCCNS(=O)(=O)c1ccc(C(F)(F)F)cc1)N1CCOCC1 | 6.84%
19 | O=C(COC(=O)CNC(=O)c1cccc(Br)c1)Nc1nnc(-c2ccccc2)o1 | -0.546%
20 | CC1(C)CC(=O)C2=C(C1)Oc1ncn(CCCn3ccnc3)c(=N)c1C2c1ccccc1 (centres unmarked) | -53.3%
21 | Cc1ccc(N2CC(C(=O)N3CCC(C(=O)NC(C)(C)C)CC3)CC2=O)cc1 (centres unmarked) | 20.2%
22 | O=C(CSc1nnc(COc2cccc3ccccc23)o1)N1CCN(C(=O)c2ccco2)CC1 | -65.1%

Row | SMILES | hERG current change (%, negative = inhibition) at 10uM
23 | Cc1cc(C)c2nc(N3CCCC(C(=O)N4CCC(C(N)=O)CC4)C3)sc2c1 (centres unmarked) | -19.3%
24 | Cc1[nH]c2ccc(Br)cc2c(=O)c1CN1CCCCCC1 | -64.3%
25 | Cc1ccc(CN2CCC(C(=O)Nc3cccc(-c4cccc(F)c4)c3)CC2)o1 | -69.1%
26 | CCOc1cccc(CN2CCN(CCc3ccccc3)C(CCO)C2)c1O (centres unmarked) | -69.7%
27 | CC(=O)Nc1ccc(C=C(C(C)=O)C(C)=O)cc1 | 2.2%
28 | COc1ccccc1C(=O)N/C(=C/c1ccc(Br)cc1)C(=O)NCC(=O)O | -8.44%
29 | CC1N(C)c2cc(NC(=O)c3ccco3)c(P(=O)(Nc3ccc([N+](=O)[O-])cc3)N3CCOCC3)cc2C1(C)C (centres unmarked) | -56%
30 | COCCNC(=S)N1CCC(c2nc(-c3ccc(F)cc3)no2)CC1 | -18.9%
31 | COc1cccc(N=Nc2c(C)[nH]n(-c3ccccc3)c2=O)c1 | 10.1%
32 | COc1ccc(NC(=S)N2CCN(c3ccc([N+](=O)[O-])cc3)CC2)cc1OC | -77.3%
33 | Cc1ccc2c(c1)C1CN(C)CCC1N2C(=O)c1ccco1 (centres unmarked) | -7.26%
34 | CCOC(=O)c1sc(NC(=O)CCCn2nc([N+](=O)[O-])c(Cl)c2C)c(C(=O)OCC)c1C | -3.72%
35 | O=C(c1cccc([N+](=O)[O-])c1)N1CCN(c2ccc(Cl)cc2)CC1 | -41.1%
36 | CCOC(=O)C(CC(=O)Nc1nc(C(C)=O)c(C)s1)C(C)c1ccccc1 (centres unmarked) | 2.61%
37 | CN(C)CCN(C(=O)c1ccco1)c1nc2cc3c(cc2s1)OCCO3.Cl | -32.8%
38 | CN1CCSc2ccc(C(=O)NCc3cccc(Br)c3)cc21 | 0.343%
39 | COc1ccccc1N1CCN(C(=O)c2cc3c(=O)n4ccccc4nc3s2)CC1.Cl | -53.2%
40 | Cc1cc(OCCOCCNC(C)C)cc(C)c1Cl.O=C(O)C(=O)O | -47.3%
41 | O=c1[nH]ncn1-c1cccc(C(F)(F)F)c1 | 10.8%
42 | CCOC(=O)C(C)Sc1nc2c(c(=O)[nH]c(=O)n2C)n1CCc1ccccc1 (centres unmarked) | -49.8%
43 | COc1cccc(NC(=O)Cc2ccccc2)c1 | -3.98%
44 | Cc1ccc2cc3cc(C(=O)NC4CC4)oc3nc2c1 | 8.43%

Row | SMILES | hERG current change (%, negative = inhibition) at 10uM
45 | O=C(O)CSc1ccc2nnc(-c3cccnc3)n2n1 | 12.2%
46 | Cc1ccc(-n2cccn2)c([C@@H]2C[C@H]3CN(C)C(=O)[C@]34CCCN24)c1 | -61.1%
47 | COc1ccc([C@H]2CC(=O)C=C(c3ccnc4ccc(Cl)cc34)C2)cc1 | -57.6%
48 | O=Cc1coc2ccc3ccccc3c2c1=O | 14.5%
49 | O=C(NC1CCN(C(=O)Nc2cccc(Cl)c2)CC1)c1ccccc1 | 1.02%
50 | COc1ccc(/C=N\N2CCN(Cc3ccccc3Cl)CC2)cc1.Cl | -62.4%
51 | COc1ccc(/C=C/C(=O)C2CC2)cc1Cn1nc(C)c([N+](=O)[O-])c1C | -14.6%
52 | O=C(O)C1Sc2[nH]c(=O)sc2C2c3cc(Cl)ccc3OC(=O)C12 (centres unmarked) | 14.5%
53 | Cc1cccc(NC(=S)Nc2c(C)n(C)n(-c3ccccc3)c2=O)c1C | -2.23%
54 | CN1C(=O)c2ccc(NC(=O)c3c(F)c(F)c(F)c(F)c3F)cc2C1=O | 18.3%
55 | O=C(COC(=O)/C=C/c1ccc(S(=O)(=O)N2CCOCC2)cc1)NCc1ccc(Cl)cc1 | 1.35%
56 | COc1ccc(-c2nnc(SCC(=O)NCc3cccs3)n2C)cc1 | -1.49%
57 | CC(=O)Nc1ccc(NC(=O)C(C)OC(=O)c2cccc(S(=O)(=O)N3CCCC3)c2)cc1 (centres unmarked) | 10.4%
58 | CN(Cc1ccccc1N1CCCC1)C(=O)c1cc2cc(Cl)ccc2o1 | -13.4%
59 | O=C(NCc1ccccc1)C1CCCN(S(=O)(=O)c2ccc(-n3cnnn3)cc2)C1 (centres unmarked) | 2.94%
60 | Cc1ccc(CNC(=O)c2ccc(Cl)c(S(=O)(=O)N3CCCCC3)c2)cc1 | -27.3%
61 | Cc1cccc(NC(=O)C2CCC(CNC(=O)[C@@H]3Cc4ccccc4CN3)CC2)c1 (some centres unmarked) | -2.36%
62 | COc1cc(CN2CCN(c3ccccc3F)CC2)cc(OC)c1O | -26.4%
63 | C/C(=N\NS(=O)(=O)c1ccc(C)c([N+](=O)[O-])c1)c1cc2ccccc2o1 | -9.98%
64 | CCOc1ccc(N2C(=O)C3ON(c4ccccc4)C(c4cccs4)C3C2=O)cc1 (centres unmarked) | 7.35%
65 | Cc1ccc(/C=N/NC(=O)c2ccco2)s1 | -2.98%
66 | C#C[C@]1(O)CCC2C3CCC4=Cc5oncc5CC4(C)C3CCC21C (some centres unmarked) | -3.2%

Row | SMILES | hERG current change (%, negative = inhibition) at 10uM
67 | O=C1C=C(c2ccc3ncccc3c2)C[C@@H](c2ccc(Cl)cc2)C1 | -3.34%
68 | C=CCc1cc(Cl)ccc1OCCCNC(C)CC.O=C(O)C(=O)O (centres unmarked) | -55.7%
69 | CCn1ncc(/C=N\NC(=O)c2cc(-c3ccc(C)cc3C)nc3ccccc23)c1C | -8.84%
70 | COc1ccc(/C=N/n2c(=O)[nH]c3c([nH]c4ccc(F)cc43)c2=O)cc1CN1CCCCC1 | -19.1%
71 | O=C(c1ccccc1)c1ccc2c(c1)OCCOCCOCCOCCO2 | -65%
72 | O=C(NCCN1CCOCC1)c1cc(-c2ccc(Br)cc2)on1 | -22%
73 | Cc1cc(Br)c(NC(=O)CN(C)CCOc2ccccc2)c(Br)c1 | -19.5%
74 | COc1ccc(/C=C(\NC(=O)c2ccc([N+](=O)[O-])cc2)C(=O)NCCCN2CCOCC2)cc1 | -77%
75 | CC(=O)c1ccc(NC(=O)C2=CC(c3ccco3)=NS(=O)(=O)N2C)cc1 | -7.75%
76 | Cc1ccnc(NS(=O)(=O)c2ccc(NS(=O)(=O)Cc3ccccc3)cc2)n1 | 9.43%
77 | CC1CN=C(Nc2ccccc2)S1 (centres unmarked) | 7.23%
78 | Cc1ccc(CNC(=O)c2ccc(Cn3nc(C)cc3C)o2)cc1 | -19.1%
79 | CCCSc1nnc(CNS(=O)(=O)c2ccc(C)cc2)n1C | 8.4%
80 | O=C(CCC1COc2ccccc2O1)N1CCCC1 (centres unmarked) | -3.13%
81 | Cc1ccc(-n2nnnc2-c2cnc(N3CCCC3)nc2C(F)(F)F)cc1 | -9.95%
82 | C=CCN(C(=O)CNC(=O)c1ccco1)C(C(=O)NC1CCCCC1)c1ccccc1 (centres unmarked) | 1.1%
83 | Cc1cc(C)c2nc(-c3cccnc3)cc(C(=O)NC(C)c3cnn(C)c3C)c2c1 (centres unmarked) | -30.6%
84 | COC(=O)c1ccc(OCCCCN2CC(C)OC(C)C2)cc1.O=C(O)C(=O)O (centres unmarked) | -20%
85 | COc1ccc(S(=O)(=O)N2CCN(C(C)C(=O)Nc3ccc(C(C)C)cc3)CC2)cc1 (centres unmarked) | -20.6%
86 | COc1ccc(O)c2c(=O)c3c(OC)cc4c(c3oc12)C1C=COC1O4 (centres unmarked) | 4.03%
